We go through 40 molecules from PubChem BioAssay (Tox21).

Inconclusive results are not listed. A call without a number means that no potency is given here. Active and inactive are the calls of the source. Calls follow the shape of the dose curve; as a rule, active = well fitted activation curve with a large enough effect in the repeat runs; inconclusive = weak or mixed curves; inactive = no such curve, though single readings can be large or run the other way.
Potency is read from the fitted curve at half-maximal effect.

Sequence of Nuclear receptor subfamily 1 group I member 2 (Homo sapiens) (O75469 whole entry, looked up): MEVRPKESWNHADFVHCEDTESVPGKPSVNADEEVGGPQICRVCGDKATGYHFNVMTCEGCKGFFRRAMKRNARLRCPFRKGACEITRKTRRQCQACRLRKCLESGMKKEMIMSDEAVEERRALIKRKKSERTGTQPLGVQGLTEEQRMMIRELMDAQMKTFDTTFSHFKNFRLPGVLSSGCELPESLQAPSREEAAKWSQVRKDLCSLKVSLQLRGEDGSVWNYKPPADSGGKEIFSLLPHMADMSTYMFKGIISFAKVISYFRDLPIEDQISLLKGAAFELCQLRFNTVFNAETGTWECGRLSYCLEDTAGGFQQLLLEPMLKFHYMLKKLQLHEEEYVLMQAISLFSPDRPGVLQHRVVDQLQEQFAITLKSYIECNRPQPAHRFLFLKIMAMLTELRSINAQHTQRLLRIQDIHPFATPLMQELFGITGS

The assay has as its target Nuclear receptor subfamily 1 group I member 2 (Homo sapiens) (UniProt O75469). In words: Human pregnane X receptor (PXR) small molecule agonists, qHTS assay (AID 1346982). Also: nearly all actives have a fitted effect of over 35% in size. The following applies: PXR-Luc HepG2, CYP3A4 luciferase reporter, 24 h; series mostly up to 92.4 µM. The text has this: National Center for Advancing Translational Sciences [NCATS]
NIH Chemical Genomics Center [NCGC]
U.S. Environmental Protection Agency [EPA]
National Institutes of Environmental Health Sciences [NIEHS]
National Toxicology Program [NTP]
The human pregnane X receptor (hPXR) regulates the expression of several drug metabolizing enzymes and induction of these proteins is a major mechanism for developing drug resistance in cancer. One such key enzyme catalyzing the drug metabolism is cytochrome P450 3A4 (CYP3A4). Changes in CYP3A4 expression affect drug metabolism, thereby reducing the therapeutic efficacy and altering toxicological response to a drug and which finally causes adverse drug interaction. To screen Tox21 libraries for compounds that activate hPXR-mediated CYP3A4 gene expression, PXR-Luc HepG2 cells were used.
PXR-Luc HepG2 cells were dispensed at 2,000 per well in 5uL of assay medium containing 5% charcoal-stripped FBS into white solid bottom 1536-well plates (Corning Life Sciences, Corning, NY) using a Multidrop Combi (Thermo Scientific, Waltham, MA) dispenser. The assay plates were incubated at 37 C and 5% CO2 for 5hr, and then 23nL of compounds dissolved in DMSO and positive control were transferred using a Pintool station (Wako, San Diego, CA). The assay plates were incubated at 37C and 5% CO2 for 24hr. For luciferase read, 4uL of ONE-Glo reagent (Promega Corporation, Madison, WI) was added to each well of the assay plates using Flying Reagent Dispenser (FRD, Aurora Discovery, San Diego, CA) and incubated the assay plates at room temperature for 30min. The luminescence signal was quantified using a ViewLux plate reader (Perkin Elmer, Shelton, CT).
`CC(=O)N[C@@H](CCC(=O)O)C(=O)O`: the Potency entry was “inactive”.

With `O=C(O)c1ccc(Cl)cc1Cl`, the Potency entry is “inactive”.

Take `O=C1O[C@@H]2[C@@H](O)[C@H](O)O[C@@H]2[C@H]1O`: the Potency entry is “inactive”.

Consider `N[C@@H](COP(=O)(O)O)C(=O)O`, for which the activation is 9.49% [at 19 µM] (inactive).

Turning to `CC(=O)Nc1ccc(S(=O)(=O)Nc2ccc([N+](=O)[O-])cc2)cc1`, the Potency entry was “inactive”.

As to `CC1(C)S[C@@H]2[C@H](N=CN3CCCCCC3)C(=O)N2[C@H]1C(=O)O`, the Potency entry was “inactive”.

Turning to `C=C(C)C1CCC(C)(O)CC1` (stereo not given), the Potency entry was “inactive”.

Consider `CCCCCCCCOS(=O)(=O)O`, for which the Potency result is “inactive”.

For the molecule `CCCCCCOC(=O)CC`, the Potency result is “inactive”.

With `CC(C(=O)O)c1ccc2c(c1)CC(=O)c1ccccc1S2` (stereo not given), the Potency entry was “inactive”.

Regarding `CC(C)N(c1ccccc1)C(C)C`, the Potency result is “inactive”.

As to `CC(CO)c1ccccc1` (stereo not given), the Potency result is “inactive”.

Turning to `CN=C(NC#N)Nc1ccc(C2=NNC(=O)CC2C)cc1` (stereo not given), the Potency entry is “inactive”.

For the molecule `C[C@@H](O)[C@H]1C(=O)N2C(C(=O)O)=C(SCCN=CN)C[C@H]12`, the Potency result was “inactive”.

Turning to `O=S(=O)(O)c1cc(O)c2ccc(Nc3ccccc3)cc2c1`, the Potency entry is “inactive”.

For `O=C(OCC(COC(=O)c1cccnc1)(COC(=O)c1cccnc1)COC(=O)c1cccnc1)c1cccnc1`, the Potency result is “inactive”.

`C=Cc1ccccn1`: the Potency result was “inactive”.

Turning to `O=C(c1ccc(O)cc1)c1ccc(O)c(O)c1O`, the Potency is 13.7 µM (active).

Turning to `CN(C)C(=O)CNC(=O)Cc1ccccc1`, the Potency result was “inactive”.

For the molecule `O=C(OCC(O)CO)c1ccccc1Nc1ccnc2c(C(F)(F)F)cccc12` (stereo not given), the Potency is 26.6 µM (active).

Regarding `CC(=O)CCCCn1c(=O)c2c(ncn2C)n(C)c1=O`, the Potency result is “inactive”.

As to `COc1cc2c(cc1OC)C(=O)CC2`, the Potency entry was “inactive”.

As to `Cc1cccc(OCC(O)CNC(C)(C)C)c1C` (stereo not given), the Potency entry was “inactive”.

In the case of `CCOC(=O)c1ncn2c1CN(C)C(=O)c1cc(F)ccc1-2`, the Potency entry is “inactive”.

As to `CC(C)C(=O)OCc1cccc(OC(=O)[C@@H]2N3C(=O)[C@@H](NC(=O)Cc4ccccc4)[C@H]3SC2(C)C)c1`, the Potency entry is “inactive”.

Take `NNc1nnc(NN)c2ccccc12`: the Potency result is “inactive”.

For `O=C1CCCC(=O)O1`, the Potency entry is “inactive”.

As to `Brc1ccc(-c2ccccc2)cc1`, the Potency entry was “inactive”.

For the molecule `Cc1ccc2c(c1)OCC(=O)CO2`, the Potency result was “inactive”.

For the molecule `CC/C=C\CC1=C(C)CCC1=O`, the Potency was 34.4 µM (active).

Consider `Cc1cc(C(C)(C)C)c(O)c(C)c1CC1=NCCN1`, for which the Potency result was “inactive”.

Regarding `CC1(CO)CN(c2ccccc2)NC1=O` (stereo not given), the Potency is 61.1 µM (active).

`N[C@@H](CCC(=O)Nc1ccc([N+](=O)[O-])cc1)C(=O)O`: the Potency result is “inactive”.

As for `COC(=O)C1CC(=O)C(C(=O)OC)CC1=O` (stereo not given), the activation is 2.25% [at 8.39 µM] (inactive).

As for `O=S(=O)(O)c1ccc2cc(O)c(S(=O)(=O)O)cc2c1`, the Potency entry was “inactive”.

Regarding `OCCC(F)(F)C(F)(F)C(F)(F)C(F)(F)C(F)(F)C(F)(F)C(F)(F)C(F)(F)F`, the Potency entry was “inactive”.

Consider `C=C(C)C(=O)OCC(C)(C)COC(=O)C(=C)C`, for which the Potency result was “inactive”.

Consider `C#CC(C)N(C)C(=O)Nc1ccc(Cl)cc1` (stereo not given), for which the Potency was 61.1 µM (active).

With `CC(C)(C)OC(=O)c1ccc(O)cc1`, the Potency is 27.3 µM (active).

Turning to `Cc1ccsc1/C=C/C1=NCCCN1C`, the Potency result is “inactive”.
